# Laboratory results from PubChem BioAssay AID504332 (National Center for Advancing Translational Sciences (NCATS), 2011).
# Out of some 350,000 compounds screened, about 31,000 (8.9%) were called active. About 15% were inconclusive and are not listed. The call rests on the fitted dose curve; in most records, active means well fitted inhibition curve with a large enough effect; inconclusive means small, poorly fitted or top-dose-only effect; inactive means no such curve, though single readings can be large or run the other way. Many of the other results were omitted from the sample, so actives are more common in it than they were.
# Target: Histone-lysine N-methyltransferase EHMT2 (Homo sapiens) (UniProt Q96KQ7)
# Test: qHTS Assay for Inhibitors of Histone Lysine Methyltransferase G9a; further: nearly all actives have a fitted effect of over 75% in size
# Conditions: G9a H3K9 monomethylation, AlphaScreen, 2 h; series mostly up to 59 µM; activity, negative = inhibition: at the top concentration
# In short: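 Enzyme 20 nM + cpd, 15 min RT; add b-H3K9 pep 500 nM / SAM 20 uM; 2 h RT; anti-H3K9me1 Ab 0.5 ug/mL + SA donor / anti-rabbit acceptor beads 20 ug/mL each, 10 min; AlphaScreen read.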
# On the % scale 0 is the no-effect control and ±100 the full control effect; potency means the concentration at half of the fitted maximal effect.
# Histone-lysine N-methyltransferase EHMT2 (Homo sapiens), sequence (Q96KQ7 913-1193 limits assumed): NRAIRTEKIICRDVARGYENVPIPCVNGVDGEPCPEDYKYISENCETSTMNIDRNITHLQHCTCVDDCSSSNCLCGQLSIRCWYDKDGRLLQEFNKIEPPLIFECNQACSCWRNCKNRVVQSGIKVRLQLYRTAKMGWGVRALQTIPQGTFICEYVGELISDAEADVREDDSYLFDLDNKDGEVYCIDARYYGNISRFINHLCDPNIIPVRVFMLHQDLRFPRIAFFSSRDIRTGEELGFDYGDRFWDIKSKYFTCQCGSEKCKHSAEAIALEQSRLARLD
SMILES,"activity, negative = inhibition",Potency
COc1cc(OC)c(C(=O)Nc2ccc(N(C)C)cc2)cc1OC,,4.47 µM (active)
CC(C)C(NC(=O)c1c(F)cccc1F)C(=O)NCc1ccncc1 (stereo not drawn),-32.8% [at 102 µM] (inactive),
CCSc1nsc(NC(=O)Nc2ccccc2OC)n1,27.7% [at 102 µM] (inactive),
CC(=O)Nc1ccc(NC(=O)C2CCCN(S(=O)(=O)c3ccc4c(c3)CCCC(=O)N4)C2)cc1 (stereo not drawn),-26.3% (inactive),
O=C1CN(C(=O)COC(=O)C2CC(=O)N(Cc3ccco3)C2)c2ccccc2N1 (stereo not drawn),,50.1 µM (active)
COc1ccc(NC(=O)CN(C)C(=O)c2cc(C3CC3)nn2-c2ccccc2)cc1,-2.32% [at 2.33 µM] (inactive),
Cc1cc(C)cc(OCC(=O)OCC(=O)NC2CCCC2)c1,-28.2% [at 2.33 µM] (inactive),
CCOc1ccc(NC(=O)CSc2nncn2C)cc1,0.64% [at 102 µM] (inactive),
CCOc1ccc(S(=O)(=O)Nc2ccc(C(=O)NCCCN3CCCC3=O)cc2)cc1,12.9% (inactive),
CCCCc1cc(=O)oc2cc(C)cc(OCc3nn[nH]n3)c12,17.7% (inactive),
O=C(CSc1nc2ccccc2nc1Cc1ccccc1)N1CCCCC1,2.23% (inactive),
Cc1ccc(OCCSc2nc3ccc(NC(=O)COc4ccc(C)cc4)cc3s2)cc1,-12.8% (inactive),
CSc1nc(-c2ccc(F)cc2)nc2c1Cc1c(CO)cnc(C)c1O2,-2.18% (inactive),
COc1cc(-c2cc3n(C)c(C)c(CCC(=O)Nc4ccc(F)cc4)c(=O)n3n2)cc(OC)c1OC,-1.47% (inactive),
CCc1ccccc1NC(=O)c1cnn(-c2ccc(F)cc2)c1C1CCNCC1,-1.86% (inactive),
N#Cc1cccc(CSc2ncnc(N)n2)c1,-30.5% [at 2.33 µM] (inactive),
CCOc1ccc(NC(=O)CN(C)C(=O)CCSc2ccc(F)cc2)cc1OCC,21% [at 12.7 µM] (inactive),
C=CCN1C(=O)C(O)(CC(=O)c2ccc(Cl)cc2)c2ccccc21 (stereo not drawn),,44.7 µM (active)
COc1ccc(OC)c2sc(N3CCN(C(=O)C4COc5ccccc5O4)CC3)nc12 (stereo not drawn),-41.3% (inactive),
COc1ccc(C(=O)O/N=C(\N)Cc2ccc(Cl)cc2Cl)cc1OC,20.9% (inactive),
COc1ccc(OC)c(NC(=O)CSC2=Nc3ccccc3C3=NC(CC(=O)NCc4ccc(F)cc4)C(=O)N23)c1 (stereo not drawn),-3.53% (inactive),
O=S(=O)(Nc1cc(S(=O)(=O)N2CCOCC2)ccc1N1CCCC1)c1cccs1,,20 µM (active)
COc1ccccc1NC(=O)CSc1nnc(C)n1CC1CCCO1 (stereo not drawn),-7.36% (inactive),
COc1cc2c(cc1O)[C@H](Cc1ccc(Oc3cc(C[C@@H]4NCCc5cc(OC)c(O)cc54)ccc3O)cc1)NCC2,,12.6 µM (active)

SMILES,"activity, negative = inhibition",Potency
COc1ccc2sc(-c3ccc(N(C)C)cc3)c(C#CCO)c2c1,8.02% [at 0.501 µM] (inactive),
Nn1c(SCC(=O)NC2CCCC2)nnc1-c1ccccc1F,,50.1 µM (active)
COc1ccccc1OCc1nc2ccccc2s1,17.1% [at 12.7 µM] (inactive),
CCN(CC)CCn1c2c(c(SCC(=O)Nc3nc4ccccc4s3)nc1=O)CCCC2,5.88% [at 0.501 µM] (inactive),
COc1cccc(-n2ccn(CC(=O)NCc3ccc(C)cc3)c(=O)c2=O)c1,0.48% (inactive),
O=S(=O)(NC1CCN(S(=O)(=O)c2ccc3c(c2)OCCO3)CC1)c1c(F)cccc1F,3.66% [at 12.7 µM] (inactive),
CC(O)CNCCOc1cccc(Oc2ccccc2)c1 (stereo not drawn),,31.6 µM (active)
CCc1c(C)nc(N2CCN(Cc3ccccc3)CC2)[nH]c1=O,-41.6% [at 12.7 µM] (inactive),
COc1cc(C(=S)N2CCOCC2)cc(OC)c1OC(=O)c1cc([N+](=O)[O-])cc([N+](=O)[O-])c1,,31.6 µM (active)
CSc1ncc(Cl)c(C(=O)Nc2ccc(S(=O)(=O)N3CCCC(C)C3)cc2)n1 (stereo not drawn),-29.4% (inactive),
CCCN(C(=O)Cn1ncc2c([nH]c3ccc(C)cc32)c1=O)c1ccccc1C,-4.99% (inactive),
COc1cc(C(=O)NCC(c2ccco2)N2CCCC2)ccc1OCc1ccccc1 (stereo not drawn),2.91% (inactive),
O=C(CCNC(=O)c1ccccc1Cl)NCc1ccco1,4% [at 12.7 µM] (inactive),
CCOC(=O)C1CCCN(C(=O)c2ccc(-n3ccc4ccccc43)s2)C1 (stereo not drawn),13.9% (inactive),
COc1ccc(-c2c(C)c3ccc(O)c(CN4CCCC4)c3oc2=O)cc1OC,13.2% (inactive),
CN(C)CCN(C(=O)C1CCCCC1)c1nc2cc3c(cc2s1)OCO3,,70.8 µM (active)
COc1cccc(CNc2nc(C(F)(F)F)nc3ccccc23)c1,52.2% [at 102 µM] (inactive),
CCOc1ccc(/C=C/C(=O)N(CC)CC(=O)NCc2cccs2)cc1OC,7.69% [at 2.33 µM] (inactive),
CCOCCCn1c(SCC(=O)Nc2ccc(CC)cc2)nc2ccccc2c1=O,12.2% (inactive),
O=C(c1cc(COc2ccc(F)c(F)c2)on1)N1CCOCC1,-4.01% [at 0.501 µM] (inactive),
COc1ccc(Nc2ccc([N+](=O)[O-])cn2)cn1,1.56% [at 102 µM] (inactive),
COc1ccc(N(C(=O)c2cccnc2)S(=O)(=O)c2ccc(OC)c(OC)c2)cc1,13.8% [at 102 µM] (inactive),
CCC1OC(c2ccc([N+](=O)[O-])cc2)=Nc2ccccc21 (stereo not drawn),,44.7 µM (active)
Cc1ccc(CC(=O)Nc2ccc(OC(F)F)c(Cl)c2)cc1C,33% (inactive),
